Results: the supplement of paper PMC10849652
Of roughly 8,800 targets only a part is listed; those with a hit were picked by preference. About 0.5% of all pairs of compound and target were hits.

Columns and labels:
Assay in all cases: log2 fold change, soluble protein after heating vs DMSO (PISA); higher = thermal stabilisation; K562 lysate, 10 uM; active = over 0.2 and 3.5 SD of the protein, either way, in both replicates (recomputed)
[1] = compound: CS(=O)(=O)N1CCN(Cc2cc3nc(-c4cccc5[nH]ncc45)nc(N4CCOCC4)c3s2)CC1 [pictilisib]
How it was run: (§1)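 Values give the log-two fold change in thermal stability against solvent controls, from duplicates. Crude K562 extract at 1 mg/mL protein, made by dounce homogenisation in PBS pH 7.4 with 1 mM MgCl2, was treated with 10 μM compound for 30 min. After 3 min heating across 48°C-58°C, aliquots were pooled, adjusted to 0.5% NP-40 at 4°C and centrifuged at 21,000xg for 90 min. The supernatant was measured by TMTpro 16plex LC-MS/MS with channel sums equalised.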

[2] = compound: C[C@@H](Oc1cc(-c2cnn(C3CCNCC3)c2)cnc1N)c1c(Cl)ccc(F)c1Cl [crizotinib]
How it was run: as §1

[3] = compound: C[C@H](C1=CC=C(C=C1)C(=O)NC2=C3C=CNC3=NC=C2)N
How it was run: as §1

[4] = compound: Cc1cc(Nc2cc(CN3CCOCC3)c3nc(C)c(Cc4ccc(Cl)cc4F)n3n2)n[nH]1 [gandotinib]
How it was run: as §1

[5] = compound: Cc1ccc(-n2nc(C(C)(C)C)cc2NC(=O)Nc2ccc(OCCN3CCOCC3)c3ccccc23)cc1 [doramapimod]
How it was run: as §1

[6] = compound: Cc1ccc(NC(=O)c2ccc(CN3CC[C@H](N(C)C)C3)c(C(F)(F)F)c2)cc1Nc1nccc(-c2cncnc2)n1 [bafetinib]
How it was run: as §1

[7] = compound: Cc1cccc(CC(=O)N2CCc3c2ccc(-c2cn(C)c4ncnc(N)c24)c3F)n1
How it was run: as §1

[8] = compound: Cc1cn(-c2cc(NC(=O)c3ccc(C)c(Nc4nccc(-c5cccnc5)n4)c3)cc(C(F)(F)F)c2)cn1 [nilotinib]
How it was run: as §1

[9] = compound: Cc1nc(Nc2n[nH]c3c2CN(C(=O)N[C@H](CN(C)C)c2ccccc2)C3(C)C)c2sccc2n1
How it was run: as §1

[10] = compound: Cc1ncc(-c2ccnc(Nc3ccc(S(C)(=O)=O)cc3)n2)n1C(C)C
How it was run: as §1

[11] = compound: Cn1cc(CNCC2CCN(c3ncc(C(=O)NO)cn3)CC2)c2ccccc21 [quisinostat]
How it was run: as §1

[12] = compound: Cn1cncc1[C@@](N)(c1ccc(Cl)cc1)c1ccc2c(c1)c(-c1cccc(Cl)c1)cc(=O)n2C [tipifarnib]
How it was run: as §1

[13] = compound: NC(=O)Nc1cc(-c2cccc(F)c2)sc1C(=O)N[C@H]1CCCNC1
How it was run: as §1

[14] = compound: C[C@H](Nc1ncnc2nc[nH]c12)c1cc2cccc(Cl)c2c(=O)n1-c1ccccc1 [duvelisib]
How it was run: as §1

[15] = compound: Cc1cc(Nc2cc(N3CCN(C)CC3)nc(Sc3ccc(NC(=O)C4CC4)cc3)n2)n[nH]1 [tozasertib]
How it was run: as §1

[16] = compound: Cc1nc(Nc2ncc(C(=O)Nc3c(C)cccc3Cl)s2)cc(N2CCN(CCO)CC2)n1 [dasatinib]
How it was run: as §1

[17] = compound: Cn1cc(-c2ccc3c(c2)CCN3C(=O)Cc2cccc(C(F)(F)F)c2)c2c(N)ncnc21
How it was run: as §1

[18] = compound: NC1(c2ccc(-c3nc4ccn5c(=O)[nH]nc5c4cc3-c3ccccc3)cc2)CCC1
How it was run: as §1

[19] = compound: CS(=O)(=O)CCNCc1ccc(-c2ccc3ncnc(Nc4ccc(OCc5cccc(F)c5)c(Cl)c4)c3c2)o1 [lapatinib]
How it was run: as §1

[20] = compound: NC(=O)c1cnc(N[C@@H]2CCCC[C@@H]2N)nc1Nc1cccc(-n2nccn2)c1
How it was run: as §1

Measured: log2 fold change

C3AR1 (UniProt Q16581)
inactive: [1] -0.023 | [2] 0.02 | [3] -0.025 | [4] 0.043 | [5] -0.01 | [6] 0.111 | [7] 0.099 | [8] -0.026 | [9] 0.286 | [10] -0.111 | [11] 0.065 | [12] -0.036 | [13] -0.033

BMT2 (UniProt Q1RMZ1)
inactive: [3] 0.116 | [4] -0.124 | [7] -0.056 | [8] 0.172 | [10] 0.134 | [12] 0
active: [9] -0.923

CDCA8 (UniProt Q53HL2)
UniProt Q53HL2, sequence (Q53HL2 whole entry, looked up): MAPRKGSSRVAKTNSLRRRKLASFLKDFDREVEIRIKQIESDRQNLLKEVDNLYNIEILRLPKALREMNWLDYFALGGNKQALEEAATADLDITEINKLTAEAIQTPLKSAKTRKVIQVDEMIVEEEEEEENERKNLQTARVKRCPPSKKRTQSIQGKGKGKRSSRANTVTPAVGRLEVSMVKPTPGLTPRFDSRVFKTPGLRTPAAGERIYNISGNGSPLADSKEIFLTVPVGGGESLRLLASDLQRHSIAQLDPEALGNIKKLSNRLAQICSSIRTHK
inactive: [1] 0.072 | [3] 0.319 | [14] 0.031 | [4] -0.031 | [15] -0.047 | [6] -0.217 | [7] -0.128 | [8] 0.03 | [9] -0.002 | [16] 0.012 | [10] -0.277 | [17] -0.011 | [12] 0.046 | [18] -0.051

ATG4D (UniProt Q86TL0)
active: [17] -0.57
inactive: [1] -0.054 | [2] -0.031 | [14] 0.109 | [15] 0.099 | [5] -0.072 | [6] -0.056 | [16] -0.037 | [11] -0.085 | [13] 0.084

ATPSCKMT (UniProt Q6P4H8)
inactive: [1] -0.113 | [2] -0.039 | [14] -0.036 | [15] -0.219 | [5] 0.022 | [6] -0.034 | [16] 0.052 | [17] -0.021 | [11] 0.018 | [13] 0.001

CDK17 isoform 2 (UniProt Q00537)
inactive: [1] -0.008 | [2] 0.026 | [3] 0.096 | [14] -0.04 | [4] 0.042 | [15] -0.113 | [5] 0.15 | [6] -0.033 | [7] -0.359 | [8] 0.061 | [9] 0.117 | [16] -0.068 | [10] 0.096 | [17] 0.011 | [11] -0.069 | [12] -0.423 | [13] -0.057 | [18] 0.068

CCP110 (UniProt O43303)
inactive: [1] -0.085 | [2] -0.006 | [14] 0.084 | [15] -0.009 | [5] 0.009 | [6] -0.053 | [16] 0.063 | [17] -0.01 | [11] -0.062 | [13] 0.107 | [18] 0.055

ATXN2 (UniProt F8WB06)
inactive: [14] 0.187 | [16] -0.074 | [17] -0.053

CENPV (UniProt Q7Z7K6)
inactive: [1] 0.02 | [2] -0.119 | [3] 0.089 | [4] -0.193 | [15] 0.094 | [5] -0.149 | [6] -0.163 | [7] -0.36 | [9] -0.184 | [10] 0.816 | [11] 0.038 | [12] 0.08 | [13] -0.077
active: [8] 1.5

BCORL1 isoform 3 (UniProt Q5H9F3)
UniProt Q5H9F3, sequence (Q5H9F3 whole entry, looked up): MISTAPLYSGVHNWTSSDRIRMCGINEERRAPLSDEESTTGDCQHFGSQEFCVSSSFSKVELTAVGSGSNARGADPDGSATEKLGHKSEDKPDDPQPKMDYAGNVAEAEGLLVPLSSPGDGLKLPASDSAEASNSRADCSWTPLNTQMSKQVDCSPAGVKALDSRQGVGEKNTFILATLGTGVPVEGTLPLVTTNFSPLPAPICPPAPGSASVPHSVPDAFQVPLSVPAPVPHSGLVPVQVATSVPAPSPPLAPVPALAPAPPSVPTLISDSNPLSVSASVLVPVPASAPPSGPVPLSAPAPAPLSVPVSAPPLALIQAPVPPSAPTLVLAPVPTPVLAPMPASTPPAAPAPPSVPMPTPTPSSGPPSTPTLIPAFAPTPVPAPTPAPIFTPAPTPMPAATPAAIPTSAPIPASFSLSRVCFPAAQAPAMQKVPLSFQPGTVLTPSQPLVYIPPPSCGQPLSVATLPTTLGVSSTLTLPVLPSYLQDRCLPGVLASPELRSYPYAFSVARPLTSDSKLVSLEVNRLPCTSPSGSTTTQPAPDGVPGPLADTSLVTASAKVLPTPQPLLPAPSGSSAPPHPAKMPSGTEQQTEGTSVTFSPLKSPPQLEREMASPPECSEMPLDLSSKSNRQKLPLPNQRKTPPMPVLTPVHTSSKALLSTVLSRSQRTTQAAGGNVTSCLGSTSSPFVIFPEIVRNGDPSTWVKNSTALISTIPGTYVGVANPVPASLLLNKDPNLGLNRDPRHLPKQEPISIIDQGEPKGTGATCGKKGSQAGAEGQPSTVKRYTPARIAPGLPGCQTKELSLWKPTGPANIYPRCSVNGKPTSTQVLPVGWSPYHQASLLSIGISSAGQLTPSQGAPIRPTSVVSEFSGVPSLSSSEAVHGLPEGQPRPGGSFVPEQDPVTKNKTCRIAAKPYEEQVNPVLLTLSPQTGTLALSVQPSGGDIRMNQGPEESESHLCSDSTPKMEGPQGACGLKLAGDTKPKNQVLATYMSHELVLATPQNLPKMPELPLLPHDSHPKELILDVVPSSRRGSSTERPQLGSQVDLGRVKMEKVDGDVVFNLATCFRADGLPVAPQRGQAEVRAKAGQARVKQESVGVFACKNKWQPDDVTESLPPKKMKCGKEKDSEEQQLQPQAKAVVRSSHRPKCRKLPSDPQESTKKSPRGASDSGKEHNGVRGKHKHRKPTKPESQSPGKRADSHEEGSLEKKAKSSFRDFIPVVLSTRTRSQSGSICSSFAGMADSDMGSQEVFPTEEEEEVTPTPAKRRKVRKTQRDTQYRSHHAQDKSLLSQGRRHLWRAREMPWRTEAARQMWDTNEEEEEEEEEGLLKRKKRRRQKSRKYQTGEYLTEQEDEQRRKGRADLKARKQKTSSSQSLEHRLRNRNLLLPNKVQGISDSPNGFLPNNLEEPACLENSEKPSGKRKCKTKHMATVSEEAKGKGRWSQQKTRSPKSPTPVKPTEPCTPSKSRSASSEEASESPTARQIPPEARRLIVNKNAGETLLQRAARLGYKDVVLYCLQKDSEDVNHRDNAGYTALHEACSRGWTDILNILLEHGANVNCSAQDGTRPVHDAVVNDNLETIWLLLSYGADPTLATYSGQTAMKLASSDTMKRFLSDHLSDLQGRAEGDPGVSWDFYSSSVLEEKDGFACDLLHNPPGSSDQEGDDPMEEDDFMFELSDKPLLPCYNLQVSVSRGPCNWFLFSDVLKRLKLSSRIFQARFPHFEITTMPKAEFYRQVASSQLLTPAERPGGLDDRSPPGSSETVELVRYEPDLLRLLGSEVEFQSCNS
active: [3] -0.577
inactive: [2] -0.162 | [14] 0.1 | [4] 0.238 | [15] 0.049 | [5] 0.117 | [7] 0.475 | [16] 0.039 | [17] -0.09 | [11] 0.035 | [13] 0.235 | [18] -0.091

CEP152 (UniProt O94986)
UniProt O94986, sequence (O94986 whole entry, looked up): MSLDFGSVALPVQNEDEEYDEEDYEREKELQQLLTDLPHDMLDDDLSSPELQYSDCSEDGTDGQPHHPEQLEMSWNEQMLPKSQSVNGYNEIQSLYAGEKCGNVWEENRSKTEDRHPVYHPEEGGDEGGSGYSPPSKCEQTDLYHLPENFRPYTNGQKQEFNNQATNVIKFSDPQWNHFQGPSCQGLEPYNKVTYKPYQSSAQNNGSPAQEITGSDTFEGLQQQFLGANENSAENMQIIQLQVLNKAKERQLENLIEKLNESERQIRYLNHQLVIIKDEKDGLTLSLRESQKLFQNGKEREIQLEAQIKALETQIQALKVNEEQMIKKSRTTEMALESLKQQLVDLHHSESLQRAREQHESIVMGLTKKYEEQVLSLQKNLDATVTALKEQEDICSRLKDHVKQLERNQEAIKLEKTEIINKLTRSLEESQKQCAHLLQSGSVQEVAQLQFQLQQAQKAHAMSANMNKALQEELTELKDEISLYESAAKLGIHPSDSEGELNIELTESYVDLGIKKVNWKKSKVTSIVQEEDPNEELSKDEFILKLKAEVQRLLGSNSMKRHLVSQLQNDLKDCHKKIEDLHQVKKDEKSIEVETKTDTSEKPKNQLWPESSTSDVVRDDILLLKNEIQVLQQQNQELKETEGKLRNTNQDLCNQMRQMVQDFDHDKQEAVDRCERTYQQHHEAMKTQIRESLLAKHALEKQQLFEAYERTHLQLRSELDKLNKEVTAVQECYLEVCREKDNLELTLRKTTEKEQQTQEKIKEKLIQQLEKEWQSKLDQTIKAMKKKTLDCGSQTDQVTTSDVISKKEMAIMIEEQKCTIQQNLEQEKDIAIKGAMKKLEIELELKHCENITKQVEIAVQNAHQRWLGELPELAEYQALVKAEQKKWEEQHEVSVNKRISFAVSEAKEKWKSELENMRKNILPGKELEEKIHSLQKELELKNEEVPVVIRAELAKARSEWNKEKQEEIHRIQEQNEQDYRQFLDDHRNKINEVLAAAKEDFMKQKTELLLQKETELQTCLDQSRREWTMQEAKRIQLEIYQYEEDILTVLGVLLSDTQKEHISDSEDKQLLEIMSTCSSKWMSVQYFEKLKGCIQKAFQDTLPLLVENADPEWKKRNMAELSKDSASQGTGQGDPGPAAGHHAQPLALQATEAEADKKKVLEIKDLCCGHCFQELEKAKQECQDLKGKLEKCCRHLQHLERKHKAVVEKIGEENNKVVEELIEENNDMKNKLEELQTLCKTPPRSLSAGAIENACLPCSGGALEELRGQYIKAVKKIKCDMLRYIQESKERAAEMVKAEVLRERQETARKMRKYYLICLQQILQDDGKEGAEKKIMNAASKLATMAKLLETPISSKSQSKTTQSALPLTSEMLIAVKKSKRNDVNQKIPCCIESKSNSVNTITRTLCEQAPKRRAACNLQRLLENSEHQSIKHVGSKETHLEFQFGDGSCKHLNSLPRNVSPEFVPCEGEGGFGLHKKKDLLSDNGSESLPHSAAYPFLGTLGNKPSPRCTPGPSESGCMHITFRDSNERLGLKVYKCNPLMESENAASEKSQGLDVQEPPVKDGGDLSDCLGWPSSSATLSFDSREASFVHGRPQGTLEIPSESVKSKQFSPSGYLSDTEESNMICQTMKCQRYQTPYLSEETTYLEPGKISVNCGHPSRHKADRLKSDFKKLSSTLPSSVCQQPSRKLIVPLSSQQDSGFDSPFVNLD
active: [11] -0.413
inactive: [1] -0.013 | [2] -0.22 | [3] -0.089 | [14] -0.017 | [4] 0.006 | [15] -0.114 | [5] -0.057 | [6] -0.071 | [7] 0.058 | [8] -0.058 | [9] 0.108 | [16] 0.012 | [10] -0.014 | [17] -0.017 | [12] 0.02 | [13] 0.058 | [18] 0.112

CEP57L1 (UniProt Q8IYX8)
UniProt Q8IYX8, sequence (Q8IYX8 whole entry, looked up): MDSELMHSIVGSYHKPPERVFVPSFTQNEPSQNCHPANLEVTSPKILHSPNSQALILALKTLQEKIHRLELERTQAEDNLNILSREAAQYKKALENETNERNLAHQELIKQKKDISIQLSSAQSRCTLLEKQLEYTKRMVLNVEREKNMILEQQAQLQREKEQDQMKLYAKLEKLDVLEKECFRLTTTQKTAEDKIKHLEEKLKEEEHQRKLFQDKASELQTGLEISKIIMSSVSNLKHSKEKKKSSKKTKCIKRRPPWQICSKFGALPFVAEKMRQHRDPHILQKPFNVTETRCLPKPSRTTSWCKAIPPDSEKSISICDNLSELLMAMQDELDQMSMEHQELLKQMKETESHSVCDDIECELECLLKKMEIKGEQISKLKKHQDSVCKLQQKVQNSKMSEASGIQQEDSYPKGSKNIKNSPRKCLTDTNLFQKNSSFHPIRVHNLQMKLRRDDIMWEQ
inactive: [1] 0.076 | [2] 0.056 | [3] -0.039 | [14] -0.004 | [4] -0.022 | [15] -0.07 | [5] 0.05 | [6] -0.184 | [7] 0.073 | [8] 0.246 | [9] -0.129 | [16] 0 | [10] -0.014 | [17] 0.34 | [11] -0.101 | [12] -0.015 | [13] 0.041 | [18] 0.031

CDC14A isoform 2 (UniProt Q9UNH5)
inactive: [19] 0.062 | [2] 0.031 | [5] 0.108 | [8] -0.076 | [9] 0.07 | [10] -0.001 | [11] -0.174 | [12] -0.019 | [13] 0.083 | [20] 0.101

C1orf131 isoform 5 (UniProt Q8NDD1)
UniProt Q8NDD1, sequence (Q8NDD1 whole entry, looked up): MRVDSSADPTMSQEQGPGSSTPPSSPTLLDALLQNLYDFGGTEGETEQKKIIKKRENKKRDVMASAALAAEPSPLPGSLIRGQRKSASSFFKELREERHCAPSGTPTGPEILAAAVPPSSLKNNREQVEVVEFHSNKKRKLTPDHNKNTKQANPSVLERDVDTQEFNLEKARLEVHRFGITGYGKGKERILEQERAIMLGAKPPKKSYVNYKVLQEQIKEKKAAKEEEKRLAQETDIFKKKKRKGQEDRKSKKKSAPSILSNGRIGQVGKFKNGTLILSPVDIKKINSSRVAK
inactive: [19] 0.065 | [2] -0.006 | [3] -0.16 | [14] 0.028 | [4] 0.076 | [15] 0.03 | [5] -0.008 | [7] 0.177 | [8] -0.106 | [9] -0.059 | [16] 0.048 | [10] -0.135 | [17] 0.034 | [11] -0.103 | [12] 0.073 | [13] -0.025 | [20] -0.035 | [18] 0.002

CAPNS1 (UniProt K7ES78)
inactive: [19] 0.162 | [2] 0.158 | [14] 0.17 | [5] -0.08 | [16] -0.027 | [17] -0.006 | [11] 0.247 | [13] -0.002 | [20] 0.053 | [18] -0.099

CASC1 (UniProt Q6TDU7)
inactive: [1] -0.06 | [3] -0.175 | [4] 0.058 | [6] 0.953 | [7] 0.095

BRAF (UniProt P15056)
active: [6] 0.64
inactive: [1] -0.025 | [2] -0.099 | [3] -0.086 | [14] 0.015 | [4] 0.014 | [15] -0.013 | [7] 0.065 | [9] 0.011 | [10] -0.043 | [17] 0.002 | [11] -0.173 | [12] -0.006 | [13] 0.018 | [20] 0.007

CDC25A (UniProt P30304)
UniProt P30304, sequence (P30304 whole entry, looked up): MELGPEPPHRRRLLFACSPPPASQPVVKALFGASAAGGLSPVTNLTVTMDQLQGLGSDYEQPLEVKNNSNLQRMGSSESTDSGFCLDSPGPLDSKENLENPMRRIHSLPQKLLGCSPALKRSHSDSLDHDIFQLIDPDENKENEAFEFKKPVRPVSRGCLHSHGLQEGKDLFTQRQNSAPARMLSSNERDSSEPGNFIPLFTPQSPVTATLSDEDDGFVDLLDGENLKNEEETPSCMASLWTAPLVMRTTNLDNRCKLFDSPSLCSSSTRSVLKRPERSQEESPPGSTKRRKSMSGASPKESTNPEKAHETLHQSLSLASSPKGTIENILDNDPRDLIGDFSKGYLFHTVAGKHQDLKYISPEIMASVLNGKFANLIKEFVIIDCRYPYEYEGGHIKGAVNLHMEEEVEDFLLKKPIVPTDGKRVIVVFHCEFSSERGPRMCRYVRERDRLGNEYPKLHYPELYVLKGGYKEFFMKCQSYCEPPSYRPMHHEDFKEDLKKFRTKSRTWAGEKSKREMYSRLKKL
inactive: [19] -0.016 | [14] -0.014 | [5] 0.114 | [8] 0.013 | [9] -0.01 | [16] -0.035 | [10] -0.021 | [17] 0.024 | [11] 0.006 | [12] 0.011 | [13] 0.017 | [20] 0.016 | [18] 0.025
